PubChem BioAssay (Tox21)
“And” between values parts separate entries of the source, which are not always exact repeats. Equal entries are not always repeated. Inconclusive results are not listed. A call without a number means that no potency is given here. Where a structure was tested more than once in an assay, its records may differ in their call. The source made the active and inactive calls. Unless noted, calls follow the shape of the dose curve; as a rule, active = well fitted curve in the direction sought with a large enough effect in the repeat runs; inconclusive = weak or mixed curves; inactive = no such curve, though single readings can be large; an effect the other way counts as inactive or inconclusive.

Assays:
[1] = target: Thyrotropin receptor (Homo sapiens) (UniProt P16473); assay: qHTS assay to identify small molecule agonists of the thyroid stimulating hormone receptor (TSHR) signaling pathway (AID 1224843; calls by dose curve; also: nearly all actives have a fitted effect of over 45% in size)
Chain of Thyrotropin receptor (Homo sapiens) (P16473 whole entry, looked up): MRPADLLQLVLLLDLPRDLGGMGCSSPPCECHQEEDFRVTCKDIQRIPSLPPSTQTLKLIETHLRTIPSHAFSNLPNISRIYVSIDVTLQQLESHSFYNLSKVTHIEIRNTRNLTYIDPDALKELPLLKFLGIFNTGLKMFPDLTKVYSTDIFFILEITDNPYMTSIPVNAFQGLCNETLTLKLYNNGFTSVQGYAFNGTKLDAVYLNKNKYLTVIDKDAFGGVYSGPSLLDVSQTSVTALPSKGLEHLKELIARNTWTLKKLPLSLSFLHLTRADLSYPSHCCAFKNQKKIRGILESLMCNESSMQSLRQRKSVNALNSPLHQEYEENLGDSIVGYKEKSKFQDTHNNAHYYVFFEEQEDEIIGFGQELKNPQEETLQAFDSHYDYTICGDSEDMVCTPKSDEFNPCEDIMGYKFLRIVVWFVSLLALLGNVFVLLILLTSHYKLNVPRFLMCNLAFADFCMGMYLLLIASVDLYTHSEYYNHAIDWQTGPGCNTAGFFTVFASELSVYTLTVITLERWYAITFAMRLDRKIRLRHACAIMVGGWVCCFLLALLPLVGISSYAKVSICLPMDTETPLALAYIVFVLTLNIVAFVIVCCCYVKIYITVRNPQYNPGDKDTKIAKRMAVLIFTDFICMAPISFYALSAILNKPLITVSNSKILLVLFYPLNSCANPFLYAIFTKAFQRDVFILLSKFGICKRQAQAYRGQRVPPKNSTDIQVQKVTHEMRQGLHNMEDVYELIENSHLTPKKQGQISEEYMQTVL
In short: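 TSHR-expressing HEK293 cells (800 per well) were exposed to compounds for 30 min at room temperature. cAMP was then detected by HTRF competition with cAMP-d2 and anti-cAMP cryptate, read after 1 h at room temperature. Fifteen concentrations, triplicate.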

[2] = qHTS assay to identify small molecule agonists of the hypoxia (HIF-1) signaling pathway - cell viability counter screen (AID 1224844; calls by dose curve; also: nearly all actives have a fitted effect of over 50% in size; also: potency is read from the fitted curve at half-maximal effect)
In short: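 Tox21 10K compounds were added to HRE-bla ME-180 cells (0.5% dialyzed FBS) and incubated 17 hrs at 37C; ATP-based CellTiter-Glo luminescence then reported cell viability in the same wells.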

[3] = qHTS assay to identify small molecule agonists of H2AX (AID 1224845; active = well fitted activation curve with a large enough effect in the signal ratio in the repeat runs, not every such curve was filed as active; the % refers to the signal ratio)
In short: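 Wild-type CHO-K1 cells plated overnight, then exposed 3 hr at 37C to compounds at 15 concentrations (0.76% DMSO). Lysed, then HTRF anti-pH2AX(S139)-cryptate/anti-H2AX-d2 detection after 24 hr at room temperature; emissions 665 and 620 nm.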

[4] = qHTS assay to identify small molecule agonists of the hypoxia (HIF-1) signaling pathway (AID 1224846; active = well fitted activation curve with a large enough effect in the signal ratio in the repeat runs, not every such curve was filed as active; the % refers to the signal ratio)
In short: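 Steps: seed ME-180 HRE-bla cells (2,000/well, 0.5% dialyzed FBS); incubate 5 hrs at 37C; pin-transfer compounds or DMSO; incubate 17 hrs; add LiveBLAzer B/G substrate CCF4-AM; measure reporter activation by FRET.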

[5] = qHTS assay to identify small molecule agonists of H2AX - cell viability counter screen (AID 1224847; calls by dose curve; also: nearly all actives have a fitted effect of over 30% in size; also: potency is read from the fitted curve at half-maximal effect)
In short: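 For this counter screen, overnight-attached CHO-K1 cells received test compounds (15 concentrations, 0.76% DMSO final); 3 hr later at 37C, CellTiter-Glo reagent was added and luminescence recorded after 30 min at room temperature.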

[6] = qHTS assay to identify small molecule antagonists of the estrogen related receptor (ERR) signaling pathway from Tox21 library (AID 1224848); also: nearly all actives have a fitted effect of over 50% in size
In short: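 Cells: ERR line, 2,000/well; 6 h preincubation 37 C/5% CO2. Cpd in DMSO via pin tool; 18 h, 37 C. ONE-Glo, 30 min RT, luminescence.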

[7] = qHTS assay to identify small molecule agonists of the estrogen related receptor (ERR) signaling pathway from Tox21 library (AID 1224849; calls by dose curve; also: nearly all actives have a fitted effect of over 15% in size); conditions: ERR reporter cell line, ONE-Glo luciferase, 18 h
In short: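 Agonist signal is luciferase luminescence from an ERR reporter cell line treated 18 h at 37 C with DMSO-dissolved compounds, read 30 min after ONE-Glo addition at room temperature.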

[8] = qHTS RealTime-Glo MT Cell Viability Assay in HepG2 cells - 24 hour (AID 1224867); also: nearly all actives have a fitted effect of over 50% in size
In short: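 Cell number in HepG2 cultures estimated from NanoLuc luminescence generated by metabolic reduction of a prosubstrate by living cells. The homogeneous, nonlytic format allowed repeated reads at 0, 8, 16, 24, 32 and 40 h of compound exposure.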

[9] = qHTS RealTime-Glo MT Cell Viability Assay in HEK293 cells - 32 hour (AID 1224868); also: nearly all actives have a fitted effect of over 50% in size; also: potency is read from the fitted curve at half-maximal effect
In short: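 Homogeneous bioluminescent viability format in HEK293 cells (600 cells/well). Following 5 h at 37 C/5% CO2, 23 nL compound was pintooled; the signal was measured repeatedly during 40 h incubation.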

[10] = A CellTox Green Cytotoxicity Assay to monitor cytotoxicity in HEK293 cells - 0 hour (AID 1224869); also: nearly all actives have a fitted effect of over 50% in size; also: potency is read from the fitted curve at half-maximal effect
In short: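 Cytotoxicity was tracked continuously in HEK293 cells by a DNA-binding dye excluded from viable cells. Compounds were transferred in DMSO 5 h after seeding; fluorescence was recorded at intervals up to 40 h.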

| SMILES | Potency [1] | Potency [2] | Potency [3] | outcome [4] | Potency [5] | Potency [6] | activity change, positive = activation ([7]; at 42.5 µM (top of the series)) | activity change, positive = activation ([7]; at 92.4 µM (top of the series)) | Potency [8] | Potency [9] | Potency [10] |
| --- | --- | --- | --- | --- | --- | --- | --- | --- | --- | --- | --- |
| O=C1O[C@H](CO)[C@@H](O)[C@H](O)[C@H]1O | inactive | inactive | inactive | inactive | inactive | inactive | 3.62% (inactive) | -0.676% (inactive) | inactive | inactive | inactive |
| c1ccc2ccccc2c1 | inactive | inactive | inactive | inactive | inactive | inactive | – | 7.43% (inactive) and 7.09% (inactive) | inactive | inactive | inactive |
| NCCNCCNCCNCCN | inactive | inactive | inactive | inactive | inactive | inactive | – | – | inactive | inactive | inactive |
| C=C(C#N)C(=O)OCC | inactive | inactive | inactive | inactive | inactive | inactive | – | 7.93% (inactive) and 0.135% (inactive) | inactive | inactive | inactive |
| Cc1ccc(N)c(S(=O)(=O)O)c1 | inactive | inactive | inactive | inactive | inactive | – | – | – | inactive | inactive | inactive |
| O=[N+]([O-])C(CO)(CO)CO | inactive | inactive | inactive | inactive | inactive | inactive | – | – | inactive | inactive | inactive |
| OC[C@@H](O)[C@H](O)[C@H](O)[C@@H](O)CO | inactive | inactive | inactive | inactive | inactive | inactive | – | – | inactive | inactive | inactive |
| CN(CCOc1ccc(CC2SC(=O)NC2=O)cc1)c1ccccn1 (configuration not stated) | inactive | inactive | inactive | inactive | inactive | – | – | – | inactive | inactive | inactive |
| C=C(C)C(=O)OCCCCCC | inactive | inactive | inactive | inactive | inactive | – | – | – | inactive | inactive | inactive |
| COC(=O)c1ccc(C(=O)OC)cc1 | inactive | 4.96 µM (active) and inactive | inactive | inactive | inactive | – | – | – | inactive | 39.4 µM (active) and inactive | inactive |
| O=S(=O)(Oc1ccc(Cl)cc1Cl)c1ccccc1 | inactive | inactive | inactive | inactive | 91.4 µM (active) and 50.5 µM (active) | inactive | – | -20% (inactive) and 8.74% (inactive) | inactive | inactive | inactive |
| C=C(C)C(=O)OCC(CC)(COC(=O)C(=C)C)COC(=O)C(=C)C | inactive | inactive | inactive | inactive | – | – | – | – | inactive | inactive | inactive and 42.9 µM (active) |
